For 63 compounds, Potency results are on record in PubChem BioAssay AID651965 (National Center for Advancing Translational Sciences (NCATS), 2013).

Among all 340,000 compounds or so, about 6,400 (1.9%) were called active. Another 4% or so got no clear call; they are omitted. Calls follow the shape of the dose curve; as a rule, active = well fitted falling curve with a large enough effect; inconclusive = small, poorly fitted or top-dose-only effect; inactive = no such curve, though single readings can be large or run the other way. The list comes from a sample in which actives are over-represented; it also holds similar structures and randomly drawn compounds. Where a call stands in place of a potency, no number is given.
Potency is read from the fitted curve at half-maximal effect.

ATP-dependent Clp protease proteolytic subunit (Bacillus subtilis (strain 168)), sequence (P80244 whole entry, looked up): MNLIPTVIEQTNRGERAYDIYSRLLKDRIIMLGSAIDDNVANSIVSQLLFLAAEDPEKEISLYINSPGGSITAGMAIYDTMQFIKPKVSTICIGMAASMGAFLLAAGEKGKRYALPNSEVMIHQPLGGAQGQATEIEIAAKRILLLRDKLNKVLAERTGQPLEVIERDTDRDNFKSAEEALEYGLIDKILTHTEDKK

The assay has as its target ATP-dependent Clp protease proteolytic subunit (Bacillus subtilis (strain 168)) (UniProt P80244). The experiment in a line: qHTS Assay for Activators of ClpP. Also: the source files actives as falling curves though it sought activators and does not explain the sign; nearly all actives have a fitted effect of over 65% in size. The conditions noted are these: purified B. subtilis ClpP, FRET peptide cleavage, 20 min; series mostly up to 57.5 µM. The method in brief:
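Purified B. subtilis ClpP, 10 microg/mL final in Tris/HCl pH8 with KCl, BSA, glycerol and Tween-20, cleaved an Abz/nitrotyrosine-quenched decapeptide. Fluorescence (ex 320, em 430) was read at 0 and 20 min at room temperature. Delta was normalized to 5.8 microM ADEP and DMSO/no-enzyme controls.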
As for `O=C(OCc1cn([C@H]2C[C@H](c3ccccc3)N(C(=O)c3cccs3)C[C@@H]2O)nn1)c1ccccc1`, the Potency result is “inactive”.

Regarding `O=C1Nc2ccccc2-n2nnnc2C1N1CCN(c2cccc(C(F)(F)F)n2)CC1` (stereo not drawn), the Potency entry was “inactive”.

Take `COc1ccc(NC(=O)CSc2nc3ccccc3[nH]2)cc1`: the Potency result was “inactive”. As to `O=C(Nc1ccccc1)c1ccccc1OCc1ccccc1`, the Potency result was “inactive”. Regarding `CCC(C)(C)NC(=O)/C=C/c1cc(OC)c(OC)c(S(=O)(=O)N2CCc3ccccc32)c1`, the Potency result is “inactive”. Take `CC1(C(=O)Nc2cccnc2)Cc2c(-c3ccccc3)ccnc2O1` (stereo not drawn): the Potency entry is “inactive”. As for `Cc1ccc(OCC(=O)Nc2ccc(-c3nnc(-c4ccco4)o3)cc2)cc1`, the Potency is 28.2 µM (active). Turning to `Cc1cc(C)n2c(NCc3ccccc3)c(CC(C)C)nc2n1`, the Potency entry was “inactive”. The same measure for `O=C(O)c1cnn2c(C(F)(F)F)cc(-c3ccccc3)nc12`: 0.631 µM (active). The same measure for `O=C(NCc1ccc2c(c1)OCO2)c1cc(F)c(F)cc1Cl`: “inactive”; for `COc1ccc2[nH]c3c(=O)n(Cc4ccco4)cnc3c2c1`: 25.1 µM (active); for `CCCC(=O)N1CCC1(C)C(=O)Nc1ccc(-n2cncn2)cc1` (stereo not drawn): “inactive”. With `CCOC(=O)[C@]12CCCC=C1N(Cc1ccc3c(c1)OCO3)C(=O)[C@H](CC(=O)N1CCN(C(=O)c3ccco3)CC1)C2`, the Potency entry was “inactive”. The same measure for `Cc1cc2c(cc1C)N1C(=O)c3cc4ccccc4cc3NC(=O)C1C(=O)N2` (stereo not drawn): “inactive”; for `CCCCCCN1CCN(C2CN(Cc3cn(Cc4ccc(F)cc4)nn3)S(=O)(=O)C2)CC1` (stereo not drawn): “inactive”.

In the case of `CCCCN(C(=O)c1ccc(C)o1)c1c(N)n(CCCC)c(=O)[nH]c1=O`, the Potency result is “inactive”. The same measure for `CC(C)CCN(C(=O)Nc1ccc(Cl)c(Cl)c1)C(C)c1cccs1` (stereo not drawn): “inactive”; for `O=C(N/N=C\c1ccc(Br)cc1)c1ccc(Cn2cccn2)o1`: 25.1 µM (active). The same measure for `c1ccc(Cn2nnc3c(N4CCCCC4)ncnc32)cc1`: “inactive”; for `C[C@H](NC(=O)CC[C@H]1O[C@@H](n2ccc(=O)[nH]c2=O)[C@H](O)[C@@H]1O)c1cccc2ccccc12`: “inactive”; for `CN(C)Cc1cn(-c2ccccc2)nc1-c1ccccc1`: “inactive”. In the case of `CN(CCO)C(=O)c1nc[nH]c1C(=O)N(C)Cc1ccccc1`, the Potency result is “inactive”. Next, `Cc1occc1C(=O)Nc1nnc(-c2ccncc2)s1`: 31.6 µM (active); `CC(C)(C)c1ccc(C(=O)NCc2ccco2)cc1`: “inactive”. The same measure for `CCOC(=O)C1=CC[C@@H](c2ccccc2)N(S(=O)(=O)c2ccc(C)cc2)[C@H]1c1cccc(OC)c1`: “inactive”. Next, `CCC1(CC)Cc2ccccc2-c2nc3ccccc3c(=O)n21`: “inactive”; `CCc1nc2c(OCc3ccc(Cl)cc3Cl)cccn2c1N(C)C(=O)C(C)C`: “inactive”; `OC(Cc1ccc2ccccc2n1)c1ccc(Cl)c(Cl)c1` (stereo not drawn): “inactive”. As to `CN(C(=N)N)c1ccc(/C=C2\C=Cc3ccccc32)cc1`, the Potency entry is “inactive”. Regarding `COc1ccc(C(O)c2nc(-c3ccc4c(c3)OCO4)cs2)cc1` (stereo not drawn), the Potency entry is “inactive”. Consider `CC(CCCc1ccccc1)NC(=O)c1nn(-c2ccc(Cl)cc2)nc1CO` (stereo not drawn), for which the Potency is 31.6 µM (active). Next, `CCN(Cc1ccncc1)C(=S)Nc1ccccc1C`: “inactive”; `COC(=O)c1ccc(Sc2ccc(F)cc2)c(N)c1`: 28.2 µM (active); `CN(Cc1ccccc1)C(=O)CCC1CCN(C(=O)c2ccco2)CC1`: “inactive”. As to `COc1ccc(NC(=O)CN(C)C(=O)c2cc(-c3ccc(C)o3)nc3ccccc23)cc1`, the Potency is 25.1 µM (active). With `O=C1Nc2ccccc2NC(c2ccc3c(c2)OCO3)=C1N(Cc1ccc(F)cc1)C(=O)c1ccco1`, the Potency entry was “inactive”. Next, `O=C(c1ccc(N2CCCC2=O)cc1)N1CCN(c2ccc(C(F)(F)F)cc2[N+](=O)[O-])CC1`: “inactive”; `COc1cccc(NC(=O)Nc2ccc(F)cc2)c1`: “inactive”; `CSCCC(c1nnnn1Cc1ccccc1)N1CCN(C/C=C/c2ccccc2)CC1` (stereo not drawn): “inactive”. The same measure for `CCOc1ccc(NS(=O)(=O)c2ccc(C(=O)NC3CCN(Cc4ccccc4)CC3)cc2)cc1`: 28.2 µM (active); for `O=C(CCN1C(=O)c2ccccc2C1=O)NCCN1CCOCC1`: “inactive”; for `COc1ccc(CCNC(=O)COc2ccc3c(c2)OCO3)cc1`: “inactive”. The same measure for `COc1ccc(CCNC(=O)CSc2nnc3ccc(-c4ccncc4)nn23)cc1`: “inactive”; for `COc1cccc(NC(=O)C2(C)CCN2C(=O)CCC2CCCC2)c1` (stereo not drawn): “inactive”. Regarding `NC(=O)Cc1ccc2c(c1)[nH]c1ccccc12`, the Potency entry was “inactive”. Next, `CCOC(=O)CSC1=Nc2ccccc2C2=NC(CCC(=O)NCc3ccc(F)cc3)C(=O)N12` (stereo not drawn): “inactive”; `O=S(=O)(c1ccc(F)cc1)n1ccc(-c2cnc(-c3ccccc3)s2)n1`: 20 µM (active); `CCOc1ccc(C2=CC(c3ccccc3)n3ncnc3N2)cc1` (stereo not drawn): “inactive”. The same measure for `O=C(NNC(=O)C1CCN(c2ncccn2)CC1)c1ccccc1`: “inactive”; for `O=C(COC(=O)CNC(=O)c1ccco1)Nc1ccc(F)cc1`: 25.1 µM (active). Regarding `Cc1ccc(-c2cnc(C(O)c3cc(Cl)cc(Cl)c3)[nH]2)cc1` (stereo not drawn), the Potency result was “inactive”. As for `O=C(Nc1cccc(OCC(=O)N2CCOCC2)c1)C1CCCCC1`, the Potency entry was “inactive”. Take `Cc1ccc(-c2cc(C(F)(F)F)n3ncc(C(=O)N4CCCCC4c4cccnc4)c3n2)cc1` (stereo not drawn): the Potency result was “inactive”. `CCCOc1ccc(F)cc1-c1cc(C(=O)Nc2ccc(F)cc2)[nH]n1`: the Potency result was “inactive”. As for `COc1cccc(CNC(=O)CSc2c3c(nc4cc(Cl)ccc24)CCCC3)c1`, the Potency entry was “inactive”. Next, `O=C(COC(=O)c1ccc(F)cc1)Nc1ccc2c(c1)OCO2`: “inactive”. Next, `COc1cc2nc(Cl)nc(NC3CC3)c2cc1OC`: “inactive”. Next, `Cc1ccc(O)c(CCc2ccccc2)n1`: 28.2 µM (active).

Consider `CC1CCCC(C)N1C(=O)COC(=O)c1ccccc1C(=O)c1ccccc1` (stereo not drawn), for which the Potency result is “inactive”.

As for `CCOc1cc(C2C(C(=O)OC)=CN(C3CCCC3)C=C2C(=O)OC)cc(Br)c1O`, the Potency was 31.6 µM (active). The same measure for `CCOC(=O)N(C)c1c(CC)nc2c(OCc3ccccc3C(=O)OC)cccn12`: “inactive”. The same measure for `O=C1NC[C@H](CCCCN2C[C@H](Cc3ccccc3)N(Cc3ccccc3)C(=O)C2=O)N(CCc2ccc(O)cc2)C1=O`: “inactive”.

On to `Cc1nc(C(=O)NCc2ccccc2)sc1C1(C)CC(c2cccnc2)=NO1` (stereo not drawn), for which the Potency result was “inactive”.
